# In ChEMBL document CHEMBL1157539, “Thousands of chemical starting points for antimalarial lead identification” (Nature, 2010):
# System: Plasmodium falciparum
# Assay: GSK_TCMDC: Inhibition of Plasmodium falciparum 3D7 in whole red blood cells, using parasite LDH activity as an index of growth. Test compounds present at 2uM
# Format: functional
row,Structure (SMILES),Inhibition [%]
1,CCOC(=O)c1nc(-c2cc(Cl)nc(Cl)c2)[nH]c1NC(=S)NCCCN1CCOCC1,89
2,Brc1cc(Br)c2c(c1)C(NCCCNc1nc3ncccc3[nH]1)CCN2.O=C(O)CCC(=O)O (configuration not stated),99
3,Cl.O=C(/C=C/c1ccc(F)cc1)NC1CCC(CCN2CCCN(c3ccc(C(F)(F)F)cn3)CC2)CC1 (configuration not stated),97
4,O=C(NC1CCN(Cc2ccccc2O)C1)c1cccc(C(F)(F)F)c1.O=C(O)C(F)(F)F (configuration not stated),98
5,COc1ccc2c(Nc3ccc(N4CCN(C)CC4)cc3)cc(C)nc2c1,100
6,O=C(NCc1ccc(F)cc1)Nc1cccc(-c2ccc(-c3nc4cc(F)ccc4[nH]3)cc2)c1,100
7,COc1ccc2nccc([C@@H](O)CN3CCC(NCc4cc5cc(Cl)ccc5[nH]4)CC3)c2c1.O=C(O)C(=O)O,99
8,CC1(C)CCC(C)(C)c2c1ccc(C1CCN(CCCCNC(=O)c3ccc(-c4ccc(C#N)cc4)cc3)CC1)c2O,100
9,CCc1cc(NC(=O)Nc2ccnc3ccccc23)ccc1OC.Cl,85
10,Cc1cc(Nc2nc(Nc3cccc(Cl)c3)nc3ccccc23)n[nH]1,100
11,CCOC(=O)c1ccc(NC(=O)Nc2cccc(-c3ccc(-c4nc5cc(F)ccc5[nH]4)cc3)c2)cc1,100
12,CN1CCN(c2ccc3[nH]c(-c4ccc(Cc5cc(Cl)ccc5OCc5ccccc5)o4)nc3c2)CC1.Cl,100
13,O=C(O)C(F)(F)F.Oc1ccc(CCNc2nc(NCc3cccc(-c4cc(C(F)(F)F)ccc4Cl)c3)nc(N3CCNCC3)n2)cc1,90
14,Cc1nc(-c2nc(N3CCC(C(N)=O)CC3)ncc2-c2ccsc2)sc1C,93
15,O=C(NCc1ccc(F)cc1)Nc1ccc(-c2ccc(-c3nc4ccccc4[nH]3)cc2)cc1,100
16,COc1ccccc1-c1cccc(Nc2c(Nc3ccc(Cl)cc3)c(=O)c2=O)c1,81
17,COc1ccc2nccc([C@@H](O)CN3CCC(NCc4ccc5sc(=O)[nH]c5c4)CC3)c2c1.O=C(O)C(=O)O,98
18,Cc1[nH]c(C)c(-c2ccc(-c3ccccc3)nc2)c(=O)c1Br,96
19,O=C(Nc1ccsc1)Nc1cccc(-c2ccc(-c3nc4cc(C(F)(F)F)ccc4[nH]3)cc2)c1,99

row,Structure (SMILES),Inhibition [%]
1,O=C(Nc1ccc(S(=O)(=O)N2CCCCCC2)cc1)c1cc(-c2ccccc2O)n[nH]1,100
2,COc1ccc(CN2CCCN(Cc3cccc(NC(=O)c4cc5ccccc5s4)c3)CC2)cc1.O=C(O)C(F)(F)F,94
3,O=C(NC1CCC(N2CCN(c3cccc(C(F)(F)F)c3)CC2)CC1)c1cc2ccccc2[nH]1 (configuration not stated),99
4,FC(F)(F)c1cccc(Nc2nc3nonc3nc2NC2C3CC4CC(C3)CC2C4)c1 (configuration not stated),100
5,CC(C)(C)c1ccc(CNC(=O)/C=C/c2ccc(-c3nc4cc(C(C)(C)C)ccc4[nH]3)cc2)cc1,100
6,NS(=O)(=O)c1cccc(Nc2nccc(-c3cnn4ncccc34)n2)c1,89
7,OC1CCC(Nc2ccc3ncc(-c4ccc(Cl)cc4)n3n2)CC1 (configuration not stated),97
8,CN(C)c1ccc(NC(=O)Nc2ccnc3ccccc23)cc1Br.Cl,98
9,Cc1cccc2nc(-c3cccc(-c4cccc(NC(=O)COc5ccccc5C(N)=O)c4)c3)[nH]c12,100
10,O=C(Nc1cccc(CN2CCN(Cc3ccc(O)cc3)CC2)c1)c1ccc(-c2ccccc2)cc1.O=C(O)C(F)(F)F,100
11,CCCCSc1ccc2nc(-c3c[nH]c4ccc(C#N)cc34)cn2c1,94
12,COc1ccc(C(=O)Nc2ccc3nc(N4CCCCC4)cc(C)c3c2)cc1OC,92
13,COc1ccc(Br)cc1/C=C/C(=O)Nc1ccc2c(c1)CCCN(C)C2,84
14,CCCCCCCC1CC(CC(=O)Nc2ccnc3ccc(OC)cc23)CN1 (configuration not stated),90
15,COc1ccc(CC(=O)NC(CCCN2CCC(c3ccccc3)CC2)c2ccc(Cl)c(Cl)c2)cc1OC (configuration not stated),82
16,Cc1cc(=O)[nH]c2cc(Nc3ccnc(Nc4cccc(C(N)=O)c4)n3)ccc12.Cl,99
17,O=C(NCCCCN1CCC(c2ccc3c(c2OCCOCCO)CCCC3)CC1)c1ccc(-c2ccc(C(F)(F)F)cc2)cc1,97
18,CC(C)(C)c1ccc(NC(=O)c2ccc(CN3CCCN(Cc4cccc(F)c4)CC3)cc2)cc1.O=C(O)C(F)(F)F,90
